Many of the other results were omitted from the sample, so hits are more common in it than they were.
Vaccinia pol inh – blocks vaccinia virus processive DNA synthesis; AID 493162; in vitro processive DNA synthesis, absorbance read-out; active compounds read low; 46,000 compounds, 0.94% hits; normalized absorbance, % (no concentration beside the values); in the data active means normalized absorbance mostly below about 85%, no sharp cut-off; inactive means mostly above about 86%
Hits are given with their value; . = inactive.

SMILES | Vaccinia pol inh
CCCS(=O)(=O)c1ccc(NC(=O)Nc2ccc(Cl)cc2Cl)cc1 | .
Cc1cc(O)c(CN2CCN(C)CC2)c2oc(=O)c3ccccc3c12 | 81
Cc1ccc2c(c1)c(C)c(C)n2CC(O)CN1CCCCC1 (stereo not given) | .
O=C(Cc1cc(F)cc(F)c1)Nc1ccc(F)cc1 | .
COC(CN(C)C(=O)c1cc2c(C)nc3ccccc3c2o1)OC | .
CN1CCN(c2ccc(Nc3ccnc4cc(Cl)ccc34)cc2Cl)CC1 | .
CCOC(=O)Cn1c(=O)c(C(N)=S)cn(C(C)C)c1=O | .
CC1CCCCN1CCCNC(=O)c1cc2c(s1)-c1ccc(Cl)cc1SC2 (stereo not given) | 69
CCN1CCN(c2ccc(Nc3ccnc4cc5ccccc5cc34)cc2)CC1 | 14
Cc1cccc2c1-c1sc(C(=O)NCCN3CCCCC3C)cc1CO2 (stereo not given) | .
CC(C)Cn1c(CNC(=O)Cc2ccccc2)nc2ccccc21 | .
CCc1cc2c(=O)c(Oc3ccccc3)c(C(F)(F)F)oc2cc1O | .
COc1ccc(/C=C/C(=O)OC2CCCCC2=O)cc1 (stereo not given) | .
COc1ccc(C2=NN(CC(=O)NCc3ccc(C)cc3)C(=O)CC2)cc1 | .
O=C(CSc1nnc2sc3ccccc3n12)c1cccs1 | .
[O-]/[N+](=C\c1ccc(F)cc1)c1ccc(Cl)cc1 | .
O=C(NCCCN1CCOCC1)c1ccccc1 | .
Cc1ccnc(SCC(=O)Nc2cccc(C(F)(F)F)c2)n1 | .
Cc1ccc(C)c(CSC2=NCCN2C(=O)COc2ccccc2)c1 | .
Cc1ccsc1CCNC(=O)c1cc(-c2ccc(Cl)cc2)n[nH]1 | .
CCN(Cc1ccccc1)c1ccc(/C=N/n2cnnc2)cc1 | .
CN(C)CCN(C(=O)c1ccco1)c1nc2cc3c(cc2s1)OCO3 | 61
OCCCc1nc2ccccc2n1CCCOc1ccccc1 | .
CC(OC(=O)c1cccs1)C(=O)Nc1cccc(Cl)c1Cl (stereo not given) | .
O=C(NCC1CCCO1)c1ccc2c(c1)N(Cc1ccc(F)cc1)C(=O)/C(=C/c1ccccc1)S2 (stereo not given) | .
SMILES | Vaccinia pol inh
O=C(Nc1cccc(Cl)c1)n1ncc2cc(Cl)ccc21 | .
O=C(CC1CC2CCC1C2)NC(c1ccccc1)c1ccccc1 (stereo not given) | .
CCN(CC)C(=O)CN1C(=O)S/C(=C\c2ccccc2)C1=O | .
N#Cc1c(NC(=O)c2ccccc2)sc2c1CCCC2 | .
OC(COc1ccccc1Br)CN1CCNCC1 (stereo not given) | .
Cc1ccc(-c2nn(CC(=O)N(C)C)c(=O)c3ccccc23)cc1 | .
CC(O)c1nc2ccccc2n1Cc1ccccc1F (stereo not given) | .
CC(C)C(C(=O)O)N1C(=O)/C(=C/c2ccccc2)SC1=S (stereo not given) | 83
O=C(O)c1ccccc1NCc1ccc(Cl)cc1 | 53
O=C(NCCCN1CCCCC1)c1ccc2nc(N3CCCCC3)sc2c1 | .
CN(C)/C=C1\N=C(c2cccnc2Sc2ccc(Cl)cc2)OC1=O | .
CC1CCN(CCCNC(=O)c2ccc(/C=C3\Oc4ccccc4NC3=O)cc2)CC1 | 70
O=C(O)COc1ccc(/C=C2/NC(=S)NC2=O)cc1 | .
O=C(O)C1C2CC=CC2c2cc(Cl)cc3c2N1CC1CC=CC31 (stereo not given) | .
O=C1c2ccccc2C(=O)N1CC(O)CN1CCN(c2ccccc2Cl)CC1 (stereo not given) | .
C=Cc1ccc(Cn2c(C(=O)O)c(CNCCc3ccc(SC)cc3)c3ccccc32)cc1 | .
Cc1cc(NCCNc2ccccc2)c2ccc3ccccc3c2n1 | 72
CCn1c2ccccc2c2cc(N)ccc21 | .
CCN(CC)c1cc(-c2cccs2)nc(SCC(=O)c2cccs2)c1C#N | .
CCCN=c1cc(-c2ccccc2)oc2ccc(C)cc12 | 42
CC(C)Cn1c2ccccc2c2nc3ccccc3nc21 | .
Cc1cc(Cl)nc(Cl)c1C(N)=O | .
Oc1ccccc1Oc1ccccc1 | .
CC1=C(C(=O)O)SCCO1 | .
Cc1nnc(NC(=O)COc2ccc(Cl)cc2)s1 | .
SMILES | Vaccinia pol inh
N=C(N)SCc1csc2c1CCCC2 | .
CCOC(=O)c1c(C)n(CC)c2ccc(O)cc12 | .
COc1ccc2nc(C)cc(Nc3ccccc3)c2c1 | 81
COC1(C(=O)NN)COc2ccccc2O1 (stereo not given) | .
CCSC1=NCCN1S(C)(=O)=O | .
Cc1cc(=O)oc2c(CN3CCCCC3)c(O)ccc12 | .
O=C(O)C1Nc2ccccc2C2C=CCC12 (stereo not given) | 9.8
COC(CNC(=O)c1cc2c(C)nc3ccccc3c2o1)OC | .
Nc1ccccc1-c1nnc(SCC(=O)c2ccccc2)o1 | .
Cn1c(O)c(/C=C2\C=Nc3ccccc32)sc1=S | .
CCCNC(=O)c1ccc2c(c1)ncn2-c1ccc(OCc2ccccc2)cc1 | .
O=C(OCC(=O)N1CCCCC1)c1ccccc1O | .
CC1CCC(C2NC(=O)c3ccccc3O2)CC1 (stereo not given) | .
O=C(O)c1ccc2c(c1)NC(=O)C1CCCN21 (stereo not given) | 48
CCc1ccc2cc(-c3ccccc3)cn2c1 | .
COc1cc2c(cc1OC)-c1c(C#N)c(-c3ccc(C)cc3)c(C(=O)c3cccs3)n1CC2 | .
CCc1ccc(OCCCC(=O)Nc2ncn[nH]2)cc1 | .
Cc1ccc(C(O)(C(=O)NN2CCOCC2)c2ccc(C)cc2)cc1 | .
O=C(/C=C1/Sc2ccccc2N(Cc2ccc(F)cc2)C1=O)NCc1ccccc1 | .
Cc1cc(NCc2cccnc2)c2ccc(Cl)cc2n1 | .
Cc1cc(Nc2ccccc2)n(-c2ccccc2C(=O)O)n1 | 86
COc1cc2cc(C)nc(Cc3cccc4ccccc34)c2cc1OC | .
O=C(O)c1ccc2c(c1)N(Cc1ccc(F)cc1)C(=O)/C(=C\c1ccccc1)S2 | 57
O=C1CCC(=O)N1Nc1nc2ccccc2c2nc(-c3ccccc3)nn12 | .
O=C(CCC(=O)c1ccccc1)NCc1ccccc1 | 67
SMILES | Vaccinia pol inh
O=C(Nc1nc(-c2cccs2)cs1)c1ccc(N2C(=O)CCC2=O)cc1 | .
COc1ccc2nc(-c3ccccc3)cc(C(=O)O)c2c1 | .
CS(=O)(=O)N1CCN=C1SCc1cccc2ccccc12 | 51
CCn1c2c(c3cc(Br)ccc31)CCCC2=O | .
Cc1ccc2oc(-c3ccc(Cl)cc3)cc(=O)c2c1 | .
O=C(Cc1ccccc1)c1ccccc1 | .
Cn1nnnc1-c1ccco1 | .
COc1cc2nc(-n3nc(C)cc3C)n3nc(-c4ccccc4)nc3c2cc1OC | .
Cc1csc2sc(C=NCc3cccs3)c(C)c12 | 63
O=C(CSC1CCCC1)c1ccco1 | .
OC(Cn1ccc2ccccc21)Cn1cnc2ccccc21 (stereo not given) | .
Cc1nc(N2CCCC2)[nH]c(=O)c1Cc1c(F)cccc1Cl | .
Cc1nnc(Sc2cc(C(=O)NCCCN3CC(C)CC(C)C3)c3ccccc3n2)s1 (stereo not given) | 69
CN(C)CC(O)Cn1c2ccc(Cl)cc2c2cc(Cl)ccc21 (stereo not given) | 27
COC(=O)c1sccc1S(=O)(=O)N1CCN(c2ncnc3c(C)csc23)CC1 | .

High-throughput results deposited in PubChem BioAssay by ICCB-Longwood Screening Facility, Harvard Medical School.
